Laboratory results from PubChem BioAssay (NCATS).
Records with an inconclusive call do not appear. Where a call stands in place of a potency, no number is given. The source made the active and inactive calls. Unless noted, the call rests on the fitted dose curve; in most records, active means well fitted curve in the direction sought with a large enough effect; inconclusive means small, poorly fitted or top-dose-only effect, or another doubt; inactive means no such curve, though single readings can be large; an effect the other way counts as inactive or inconclusive.

How the values were obtained:
[1] = qHTS of pediatric cancer cell lines to identify multiple opportunities for drug repurposing: Primary screen for TC32 cells (AID 1347089); further: nearly all actives have a fitted effect of over 60% in size; further: potency means the concentration at half of the fitted maximal effect
Method in brief: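 A viability screen of TC32 cells was run over 48 h, with primary MIPE doses spanning 0.78 nM–46 µM and NPC doses 0.59 nM–46 µM. ATP luminescence (CellTiter-Glo) served as the read-out.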

[2] = qHTS of pediatric cancer cell lines to identify multiple opportunities for drug repurposing: Primary screen for DAOY cells (AID 1347090); further: nearly all actives have a fitted effect of over 55% in size; further: potency means the concentration at half of the fitted maximal effect
Method in brief: (§1)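 Eight- or eleven-point concentration series, 48 h treatment at 37 degrees C in growth media; readout CellTiter-Glo luminescence. Potency and efficacy were taken from the concentration-response curves.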

[3] = qHTS of pediatric cancer cell lines to identify multiple opportunities for drug repurposing: Primary screen for SJ-GBM2 cells (AID 1347091); further: potency means the concentration at half of the fitted maximal effect
Method in brief: as §1

[4] = qHTS of pediatric cancer cell lines to identify multiple opportunities for drug repurposing: Primary screen for A673 cells (AID 1347092); further: nearly all actives have a fitted effect of over 45% in size; further: potency means the concentration at half of the fitted maximal effect
Method in brief: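 Titration-based qHTS on A673 cells: MIPE compounds spanned 11 points (0.78 nM to 46 µM final), NPC compounds 8 points (0.59 nM to 46 µM final). Viability after 48 h was measured by ATP luminescence.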

[5] = qHTS of pediatric cancer cell lines to identify multiple opportunities for drug repurposing: Primary screen for SK-N-MC cells (AID 1347093); further: potency means the concentration at half of the fitted maximal effect
Method in brief: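 Metabolically active cells were quantified by ATP-dependent luminescence (CellTiter-Glo, 15 min at room temperature) following 48 h treatment. Cells had been plated at 500-1,000 per well and settled for 5 h beforehand.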

[6] = qHTS of pediatric cancer cell lines to identify multiple opportunities for drug repurposing: Primary screen for BT-37 cells (AID 1347094); further: potency means the concentration at half of the fitted maximal effect
Method in brief: (§2)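 Readout: CellTiter-Glo luminescence, 48 h treatment. Controls DMSO (neutral) and bortezomib 2.3 µM final (positive). Potency and efficacy taken from primary-screen concentration-response curves.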

[7] = qHTS of pediatric cancer cell lines to identify multiple opportunities for drug repurposing: Primary screen for NB-EBc1 cells (AID 1347095); further: potency means the concentration at half of the fitted maximal effect
Method in brief: as §2

[8] = qHTS of pediatric cancer cell lines to identify multiple opportunities for drug repurposing: Primary screen for U-2 OS cells (AID 1347096); further: nearly all actives have a fitted effect of over 50% in size; further: potency means the concentration at half of the fitted maximal effect
Method in brief: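 Cells (500-1,000/well) in growth media were settled 5 h at 37 degrees C, then given compounds for 48 h. Viability was read as CellTiter-Glo luminescence. Primary runs used MIPE at 11 points (0.78 nM-46 µM) and NPC at 8 points (0.59 nM-46 µM); follow-ups used 11 points.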

[9] = NS1 protein of Zika virus - qHTS assay to identify small molecule inhibitors in human HEK 293 cells (AID 1347053); further: series mostly up to about 46 µM; nearly all actives have a fitted effect of over 55% in size
Method in brief: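 HEK 293; 20 h pre-culture, 37 C/5% CO2; cpd 1 h pre-infection; ZIKV MR766, MOI = 0.5, 24 h, 37 C; TR-FRET NS1 readout (two anti-NS1 Abs); norm. to no-virus vs infected.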

[10] = target: Parathyroid hormone/parathyroid hormone-related peptide receptor (Homo sapiens) (UniProt Q03431); experiment: qHTS for PTHR1 Agonists: Optimization Screen against the NCGC LOPAC library (AID 1347079);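 further: GloSensor cAMP luminescence in HEK-293 GP2 cells expressing human PTHR1 with IBMX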
Sequence of Parathyroid hormone/parathyroid hormone-related peptide receptor (Homo sapiens) (Q03431 whole entry, looked up): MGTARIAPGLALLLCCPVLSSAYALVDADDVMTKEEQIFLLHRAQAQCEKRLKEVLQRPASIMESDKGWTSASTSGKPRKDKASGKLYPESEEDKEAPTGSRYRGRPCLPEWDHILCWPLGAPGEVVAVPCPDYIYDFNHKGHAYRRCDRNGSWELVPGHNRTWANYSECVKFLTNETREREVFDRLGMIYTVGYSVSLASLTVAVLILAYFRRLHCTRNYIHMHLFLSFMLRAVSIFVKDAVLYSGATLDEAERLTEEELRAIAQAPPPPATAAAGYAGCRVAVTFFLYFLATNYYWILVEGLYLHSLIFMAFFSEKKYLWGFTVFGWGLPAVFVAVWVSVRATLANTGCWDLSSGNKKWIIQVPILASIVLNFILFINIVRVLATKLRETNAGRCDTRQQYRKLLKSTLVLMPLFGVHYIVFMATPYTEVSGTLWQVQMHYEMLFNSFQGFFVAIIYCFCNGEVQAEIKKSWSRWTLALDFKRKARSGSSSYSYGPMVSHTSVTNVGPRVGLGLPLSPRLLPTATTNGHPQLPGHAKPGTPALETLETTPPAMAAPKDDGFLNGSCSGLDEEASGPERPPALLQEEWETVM
Method in brief: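 Agonist readout: GloSensor cAMP luminescence, read after 15 min at room temperature. HEK-293-derived GP2 line carries PTHR1; compounds tested as a titration for 1 hr at 37C in presence of IBMX. M-PTH (1-15) served as control.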

[11] = target: T1, Tyrosine-protein phosphatase non-receptor type substrate 1 (Homo sapiens) + Leukocyte surface antigen CD47 (Homo sapiens) (UniProt P78324+Q08722); experiment: CD47-SIRPalpha protein protein interaction - LANCE assay qHTS validation (AID 1347057; active means well fitted curve in the direction sought with a large enough effect in the signal ratio, with a control signal flat, not every such curve was filed as active; the % refers to the signal ratio; further: series mostly up to about 38 µM)
T1 sequence (P78324 whole entry, looked up): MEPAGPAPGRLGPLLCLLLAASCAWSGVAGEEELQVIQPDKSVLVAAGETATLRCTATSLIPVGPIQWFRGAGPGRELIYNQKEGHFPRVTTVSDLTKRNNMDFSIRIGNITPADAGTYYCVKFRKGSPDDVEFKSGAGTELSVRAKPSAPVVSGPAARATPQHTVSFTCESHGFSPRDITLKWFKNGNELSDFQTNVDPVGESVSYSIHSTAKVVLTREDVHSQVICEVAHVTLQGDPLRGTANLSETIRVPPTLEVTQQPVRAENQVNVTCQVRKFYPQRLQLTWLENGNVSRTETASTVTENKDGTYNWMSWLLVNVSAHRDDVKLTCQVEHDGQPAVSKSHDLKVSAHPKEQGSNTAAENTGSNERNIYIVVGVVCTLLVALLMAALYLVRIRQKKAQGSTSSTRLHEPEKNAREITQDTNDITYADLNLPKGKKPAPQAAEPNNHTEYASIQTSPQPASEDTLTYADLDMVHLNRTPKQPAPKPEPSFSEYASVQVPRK
T1 sequence (Q08722 whole entry, looked up): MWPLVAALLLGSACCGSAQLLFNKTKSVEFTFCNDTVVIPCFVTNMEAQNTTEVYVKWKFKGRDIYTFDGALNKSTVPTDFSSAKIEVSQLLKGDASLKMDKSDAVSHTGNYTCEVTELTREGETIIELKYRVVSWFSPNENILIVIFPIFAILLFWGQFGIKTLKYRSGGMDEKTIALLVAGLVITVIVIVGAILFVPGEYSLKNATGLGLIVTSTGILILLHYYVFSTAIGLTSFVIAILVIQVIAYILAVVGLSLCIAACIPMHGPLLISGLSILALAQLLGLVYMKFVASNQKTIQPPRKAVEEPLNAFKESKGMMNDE
Method in brief: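 First, His-tagged CD47 and Eu-labelled anti-His antibody met the compound for 30 min; next, site-specifically biotinylated SIRPalpha was added for 30 min; finally streptavidin-APC was added before reading the TR-FRET ratio.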

[12] = target: T1, Tyrosine-protein phosphatase non-receptor type substrate 1 (Homo sapiens) + Leukocyte surface antigen CD47 (Homo sapiens); experiment: CD47-SIRPalpha protein protein interaction - Alpha assay qHTS validation (AID 1347059);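 further: bead proximity luminescence from CD47 binding SIRPalpha after compound preincubation with SIRPalpha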
Method in brief: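 Soluble extracellular domains: Avi-tag biotinylated SIRPalpha (25 nM) preincubated 30 min RT with compound, then 6His-CD47 (12.5 nM) 30 min; Ni-NTA acceptor and streptavidin donor beads (10 ug/mL) 30 min, AlphaScreen read. PBS pH 7.4, 0.05% IGEPAL.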

COC(=O)c1nc(Cl)c(Cl)nc1N
Potency [1]: 3.33 µM (active) | Potency [2]: 1.33 µM (active) | Potency [3]: 5.31 µM (active) | Potency [4]: 2.11 µM (active) | Potency [5]: 0.668 µM (active) | Potency [6]: 13.8 µM (active) | Potency [7]: 1.33 µM (active) | Potency [8]: 13.3 µM (active)

O=c1[nH]c2ccccc2n1CCCN1CCN(C(c2ccccc2)c2ccccc2)CC1
Potency [9]: inactive | Potency [1]: inactive | Potency [2]: inactive | Potency [7]: inactive | Potency [8]: inactive

C[N+]1(C)[C@@H]2CC(OC(=O)[C@H](CO)c3ccccc3)C[C@H]1[C@@H]1O[C@@H]12 (stereo partly drawn)
Potency [9]: inactive | Potency [1]: inactive | Potency [2]: inactive | Potency [3]: inactive | Potency [4]: inactive | Potency [5]: inactive | Potency [6]: inactive | Potency [7]: inactive | Potency [8]: inactive

N=C1N=C(N)c2cc3ccccc3cc21
Potency [1]: inactive | Potency [2]: 24.3 µM (active) | Potency [3]: 24.3 µM (active) | Potency [4]: 19.3 µM (active) | Potency [5]: 6.86 µM (active) | Potency [6]: 15.9 µM (active)

c1ccc(CCNc2nc(-c3ccccc3)cs2)cc1
Potency [1]: inactive | Potency [5]: inactive | Potency [6]: inactive | Potency [8]: inactive

CCCC(=O)OC[C@@H](OC(=O)CCC)[C@@H](OC(=O)CCC)[C@H](Cn1c2nc(=O)[nH]c(=O)c-2nc2cc(C)c(C)cc21)OC(=O)CCC
Potency [9]: inactive | Potency [1]: inactive | Potency [2]: inactive | Potency [3]: inactive | Potency [8]: inactive

Oc1c(Br)cc(Br)c2cccnc12
Potency [1]: inactive | Potency [2]: 16.8 µM (active) | Potency [3]: 11.9 µM (active) | Potency [4]: 3.35 µM (active) | Potency [5]: 10.6 µM (active) | Potency [7]: 10.6 µM (active) | Potency [8]: inactive

Nc1cc(-c2ccncc2)c[nH]c1=O
Potency [9]: inactive | Potency [1]: inactive | Potency [2]: inactive | Potency [3]: inactive | Potency [4]: inactive | Potency [5]: inactive | Potency [6]: inactive | Potency [8]: inactive

Cc1ccc2c(n1)Oc1ccc(C(C)C(=O)OCC(=O)N(C)C)cc1C2 (stereo not drawn)
Potency [9]: inactive | Potency [1]: inactive | Potency [2]: inactive | Potency [3]: inactive | Potency [4]: inactive | Potency [5]: inactive | Potency [6]: inactive | Potency [7]: inactive | Potency [8]: inactive

COc1ccccc1N1CCN(CCN(C(=O)c2ccc(I)cc2)c2ccccn2)CC1
Potency [10]: inactive

CCCCCCCC/C=C/C(=O)O
Potency [9]: inactive | Potency [1]: inactive | Potency [2]: inactive | Potency [3]: inactive | Potency [5]: 42.2 µM (active) | Potency [6]: inactive | Potency [7]: inactive | Potency [8]: inactive

CC1(C)S[C@@H]2[C@H](NC(=O)[C@H](N)c3ccccc3)C(=O)N2[C@H]1C(=O)O
Potency [9]: inactive | Potency [1]: inactive | Potency [2]: inactive | Potency [3]: inactive | Potency [4]: inactive | Potency [5]: inactive | Potency [6]: inactive | Potency [7]: inactive | Potency [8]: inactive

CCCCCC(O)c1cccc(OCc2ccc3ccccc3n2)c1 (stereo not drawn)
Potency [10]: inactive

NC(=O)C(c1ccccc1)(c1ccccc1)[C@@H]1CCN(CCc2ccc3c(c2)CCO3)C1
Potency [9]: inactive | Potency [1]: inactive | Potency [3]: inactive | Potency [4]: inactive | Potency [5]: inactive | Potency [6]: inactive | Potency [8]: inactive

O=C(O)/C=C\C(=O)O
Potency [9]: inactive | Potency [1]: inactive | Potency [2]: inactive | Potency [3]: inactive | Potency [4]: inactive | Potency [5]: inactive | Potency [6]: inactive | Potency [7]: inactive | Potency [8]: inactive

CN1CCN(c2cc3c(nn2)Oc2ccccc2N3C)CC1
Potency [9]: inactive | Potency [1]: inactive | Potency [2]: inactive | Potency [3]: inactive | Potency [4]: inactive | Potency [5]: inactive | Potency [6]: inactive | Potency [7]: inactive | Potency [8]: inactive

O=c1cc(-c2ccccc2)oc2ccccc12
Potency [9]: inactive | Potency [2]: inactive | Potency [3]: inactive | Potency [5]: inactive | Potency [7]: inactive

CNC(=O)c1c(I)c(NC(=O)CCCCC(=O)Nc2c(I)c(C(=O)O)c(I)c(C(=O)NC)c2I)c(I)c(C(=O)O)c1I
Potency [9]: inactive | Potency [1]: inactive | Potency [2]: inactive | Potency [3]: inactive | Potency [4]: inactive | Potency [5]: inactive | Potency [6]: inactive | Potency [7]: inactive | Potency [8]: inactive

Cc1cc(O)c2ccccc2c1O
Potency [1]: inactive | Potency [4]: 10.6 µM (active) | Potency [5]: 21.1 µM (active)

O=Cc1ccc(O)c(O)c1O
Potency [9]: inactive | Potency [1]: inactive | Potency [2]: inactive | Potency [3]: inactive | Potency [6]: inactive | Potency [7]: inactive

COc1ccc(/C=C2\COc3ccc(C)cc3C2=O)cc1O
Potency [11]: inactive | Potency [12]: inactive

O=C(CCN1CCN(CCO)CC1)N1c2ccccc2Sc2ccc(C(F)(F)F)cc21
Potency [9]: inactive | Potency [1]: inactive | Potency [2]: inactive | Potency [3]: inactive | Potency [4]: inactive | Potency [5]: inactive | Potency [6]: inactive | Potency [7]: inactive | Potency [8]: inactive

Cc1[nH]cnc1CN1CCc2c(c3ccccc3n2C)C1=O
Potency [9]: inactive | Potency [1]: inactive | Potency [2]: inactive | Potency [3]: inactive | Potency [4]: inactive | Potency [5]: inactive | Potency [6]: inactive | Potency [7]: inactive | Potency [8]: inactive
